Screens deposited in PubChem BioAssay by several laboratories.
DNA FID counter – displaces DNA intercalator in HCV helicase counter-screen; DNA fluorescent intercalator displacement, fluorescence; AID 1845; actives 0.17% (n = 290,000); inhibition, % at 7.9 µM; in the data active means inhibition above about 37%;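 further: 0% = vehicle and 100% = reference compound; higher means more ethidium bromide displaced from hairpin DNA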
N-glyco inh – blocks N-linked glycosylation in D54 reporter cells | D54 ERlucT glycosylation luciferase reporter, 24 h; percent of 100 nM tunicamycin response | reporter increase, % at 12.5 µM | actives 0.23% (n = 360,000) | AID 588692;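 active means mean luciferase reporter signal, scaled so untreated is 0 and the glycosylation-blocking control 100, at or above a set limit in every replicate; inconclusive means mean reaches the limit but not every replicate does; inactive means mean below the limit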;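 further: luciferase carries N-glycosylation sites so blocking glycosylation raises the light; 0% = median of neutral control wells and 100% = median of 100 nM tunicamycin wells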
CendR NRP1 mod – alters CendR peptide binding to human NRP-1. O14786. FAM-RPARPAR peptide binding to NRP-1, fluorescence polarization. inhibition, % at 25 µM. actives 0.85% (n = 360,000);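 active means inhibition or corrected inhibition above about 18%, plus a signal ratio from 0.5 to 1.5, limit read from the data, passing the limit was not always enough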
RAD54 branch – inhibitors of human RAD54 branch migration; Q92698; RAD54 Holliday junction branch migration, FAM/BHQ fluorescence; inhibition, % at 10.4 µM; actives 0.14% (n = 360,000); AID 602329;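 active means mean normalized replicate activity at least 40 and at least half of replicates scoring 40 or more; inconclusive means only one of the two criteria met; inactive means mean below 40 and under half of replicates reaching 40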;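 further: 0% = median of neutral control wells and 100% = median of positive control wells; inhibitors cause a drop in the FAM fluorescence signal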
RAD52 anneal inh – RAD52 (human) annealing inhibition. actives 0.46% (n = 360,000). P43351. inhibition, % at 18.7 µM. AID 651710. recombinant RAD52 DNA annealing, FRET fluorescence;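 active means every replicate showing at least 50% inhibition; inconclusive means mean inhibition at least 50% but not in every replicate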
Target sequence (P43351 whole entry, looked up): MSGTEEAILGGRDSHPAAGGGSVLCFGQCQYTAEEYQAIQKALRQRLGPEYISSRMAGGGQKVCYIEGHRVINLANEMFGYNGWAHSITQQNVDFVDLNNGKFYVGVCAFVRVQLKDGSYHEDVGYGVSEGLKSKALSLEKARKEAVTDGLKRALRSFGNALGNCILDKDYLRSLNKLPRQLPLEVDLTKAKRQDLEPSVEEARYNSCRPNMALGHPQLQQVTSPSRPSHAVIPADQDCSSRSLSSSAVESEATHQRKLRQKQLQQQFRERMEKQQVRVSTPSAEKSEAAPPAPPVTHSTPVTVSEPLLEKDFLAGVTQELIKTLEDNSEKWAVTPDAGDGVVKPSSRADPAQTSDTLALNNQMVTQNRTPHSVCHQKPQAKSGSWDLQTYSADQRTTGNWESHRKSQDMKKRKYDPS
miR122 inh – blocks miR-122 activity in Huh7 sensor cells. Huh7 miR-122 Renilla luciferase sensor, 48 h; neutral wells = 0, positive control = 100. activation (reporter increase), % at 12.5 µM. actives 0.3% (n = 340,000). AID 602342;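 active means mean replicate activation score at least 90 and every replicate individually at or above 90; inconclusive means only one of the two criteria met; inactive means neither criterion met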;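 further: higher luciferase means less miR-122 activity so hits act as miR-122 inhibitors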
* = called active by the depositor; ? = inconclusive; . = no result shown; ! = a repeat was not active; [ ] = another dose, or the depositor's remark. Hits are enriched below; roughly 1.5% of the tested compounds scored in any of these assays.

SMILES	DNA FID counter	N-glyco inh	CendR NRP1 mod	RAD54 branch	RAD52 anneal inh	miR122 inh
C=CCc1cccc(/C=N/n2c(C)nnc2C)c1O	-3	2	20*	-7	.	-3
COc1ccccc1NS(=O)(=O)c1cc(NC(=O)c2sccc2C)ccc1N1CCCC1	-11	-6	6	.	.	173*
NC(=O)NCC#Cc1ccc2c(c1)[C@]1(C(=O)N2)[C@H](C(=O)O)[C@H]2C(=O)O[C@H](c3ccccc3)[C@H](c3ccccc3)N2[C@@H]1c1ccc(O)cc1	.	.	.	10	-2	.
C[C@H](CO)N1C[C@H](C)[C@@H](CN(C)CC2CC2)Oc2cc(C#C[C@@H](C)O)ccc2S1(=O)=O	.	.	.	.	.	-2[16.7 µM]
CC(=O)N1[C@@H]2c3cccc(=O)n3C[C@@H]2[C@@H](CO)[C@@H]1C(=O)NCc1ccccc1F	.	.	.	-3	3	.
O=C(NCC(=O)N1CCN(c2ccc([N+](=O)[O-])cc2)CC1)c1ccco1	.	-1	-10	8	-80	-12
CCN(CC)c1ccc2ccc(=O)oc2c1	6	3	-4	.	-28	-2
O=C(Nc1ccc2c(c1)OCO2)N1[C@@H]2CNC[C@H]1C2c1ccc(/C=C/c2ccccc2)cc1 (some centres not stated)	.	.	.	.	60*	.
CCCC(CCC)C(=O)Nc1ccc2c(c1)N(C(=O)CN1CCN(C)CC1)c1ccccc1CC2	49*	-6	1	.	6	.
O=C(C[C@@H]1C=C[C@H](NS(=O)(=O)c2ccc(F)cc2)[C@H](CO)O1)NCc1ccc(Cl)c(Cl)c1	.	.	.	-3	-16	.
CCn1c(CCn2c3ccccc3c3ccccc32)n[nH]c1=S	-12	0	40*	1	.	5
CCOc1nc(-c2ccccc2)c2cc(C)ccc2n1	-34	-3	20*	2	-3	-3
O=C(N/N=C/c1cccs1)C(O)c1ccccc1 (configuration not stated)	-6	-1	-6	4	-6	197*
O=C(NC1CCC1)[C@H]1[C@H](CO)[C@H]2Cn3c(ccc(-c4ccccc4F)c3=O)[C@H]2N1Cc1ccncc1	.	.	.	12	71*	-2[16.7 µM]
C[C@H]1CCCCO[C@@H](CN(C)Cc2ccncc2)[C@@H](C)CN([C@@H](C)CO)C(=O)c2cc(NC(=O)c3ccncc3)ccc2O1	.	.	.	1	-9	0[16.7 µM]
Cc1ccccc1-c1ccc(C2[C@@H]3CN(C(=O)C4CC4)C[C@H]2N3)cc1 (some centres not stated)	.	.	.	.	84*!	.
COc1ccc2c3c(n(C)c2c1)[C@@H](CO)N(C(=O)c1ccc(F)cc1)CC31CCN(C(=O)c2ccc(F)cc2)CC1	.	.	.	.	-24	.
CC1(C)CC(=O)C2=C(C1)Oc1ncn3nc(-c4cccnc4)nc3c1C2c1ccccc1 (configuration not stated)	.	0	31*	-1	.	-2
Cc1ccc(-c2ccccc2[C@H]2[C@@H](CO)N(S(C)(=O)=O)[C@H]2C#N)cc1	.	.	.	.	101*	.
COc1ccc(C2(C(=O)N3CCCC3)CCOCC2)cc1OC	0	1	3	-19	.	-1
O=C(Nc1cc(F)ccc1F)N1CCCCN2[C@@H](CO)[C@@H](c3ccc(C4=CCCCC4)cc3)[C@@H]2C1	.	.	.	0	54*	-17[16.7 µM]
COCCN(C)Cc1cn(-c2ccc(F)cc2F)nc1-c1ccccc1C	6	0	14	.	-8	.
O=C(C[C@@H]1C=C[C@H](NS(=O)(=O)c2ccccc2F)[C@H](CO)O1)NCCCN1CCOCC1	.	.	.	5	2	.
Cc1cc(=O)oc(C)c1C(=O)Nc1ccc2nsnc2c1	-2	0	27*	-7	.	-5
N#C[C@@H]1[C@@H](c2ccccc2-c2cccc(F)c2)[C@H](CO)N1C(=O)C1CCCC1	.	.	.	.	114*	.
N#CC(C#N)=Cc1cc2ccccc2nc1N1CCCCC1	-2	4	33*	.	-54	.
CC(C)NC(=O)N(C)C[C@H]1Oc2c(NS(=O)(=O)c3cccs3)cccc2C(=O)N([C@@H](C)CO)C[C@H]1C	.	.	.	.	.	2[16.7 µM]
C[C@@H]1CN([C@@H](C)CO)C(=O)c2cccc(NC(=O)c3ccncc3)c2O[C@@H]1CN(C)Cc1ccc(Cl)c(Cl)c1	.	.	.	2	-9	-4[16.7 µM]
Cc1c(NC(=S)N/N=C/C=C/c2ccccc2)c(=O)n(-c2ccccc2)n1C	-27	0	9	5	-17	-7
